In PubChem BioAssay (NCI):
Several values for one entry are separate records, joined by “and”; a condition that tells them apart may be missing. Equal entries are not always repeated. Compounds without any hit were thinned out: in the full panel of roughly 83,000, 20% have a hit.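 Interpretation: 100, growth as untreated; towards 0, rising growth inhibition; 0, no net growth; 0 to -100, cell death. Compounds scoring below 10 were considered active.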 Where a structure was tested more than once in an assay, its records may differ in their call. Activity calls are given as the source filed them.

What was measured:
Assay in all cases: NCI-60 one-dose screen, 48 h (100 = growth as untreated, 0 = no growth, -100 = all killed)
Conditions in all cases: 10 µM unless noted
DU-145 prostate = tested on: DU-145 prostate
K-562 leukemia = tested on: K-562 leukemia
MALME-3M melanoma = tested on: MALME-3M melanoma
MDA-MB-231 breast = tested on: MDA-MB-231 breast
RXF 393 renal = tested on: RXF 393 renal
SF-268 CNS = tested on: SF-268 CNS
SF-295 CNS = tested on: SF-295 CNS
SF-539 CNS = tested on: SF-539 CNS
UACC-257 melanoma = tested on: UACC-257 melanoma
M14 melanoma = tested on: M14 melanoma

Structure (SMILES): Cc1ccc2nc3c(nc2c1)-c1cccc2cccc-3c12
- growth (DU-145 prostate): 86.4% (inactive)
- growth (K-562 leukemia): 97.5% (inactive)
- growth (MALME-3M melanoma): 124% (inactive)
- growth (MDA-MB-231 breast): 75.8% (inactive)
- growth (RXF 393 renal): 85.2% (inactive)
- growth (SF-268 CNS): 89.2% (inactive)
- growth (SF-295 CNS): 102% (inactive)
- growth (SF-539 CNS): 85.4% (inactive)
- growth (UACC-257 melanoma): 106% (inactive)
- growth (M14 melanoma): 102% (inactive)

Structure (SMILES): CN(C)CCCNC1=C(Cl)C(=O)c2ccccc2C1=O
- growth (DU-145 prostate): 75.2% (inactive) and 31.7% (inactive)
- growth (K-562 leukemia): -46.7% (active) and -23.9% (active)
- growth (MALME-3M melanoma): -82.7% (active) and -88.9% (active)
- growth (MDA-MB-231 breast): 69.6% (inactive) and 41.9% (inactive)
- growth (RXF 393 renal): 122% (inactive) and 2.27% (active)
- growth (SF-268 CNS): 102% (inactive) and 75% (inactive)
- growth (SF-295 CNS): 87% (inactive) and 72.2% (inactive)
- growth (SF-539 CNS): 102% (inactive) and 101% (inactive)
- growth (UACC-257 melanoma): 28.4% (inactive) and -96.6% (active)
- growth (M14 melanoma): -87% (active) and -99.1% (active)

Structure (SMILES): CC(/C=N/N1C(=O)c2ccccc2C1=O)c1ccccc1 (stereo not given)
- growth (DU-145 prostate): 115% (inactive)
- growth (K-562 leukemia): 106% (inactive)
- growth (MALME-3M melanoma): 101% (inactive)
- growth (MDA-MB-231 breast): 108% (inactive)
- growth (RXF 393 renal): 101% (inactive)
- growth (SF-268 CNS): 117% (inactive)
- growth (SF-295 CNS): 90.9% (inactive)
- growth (SF-539 CNS): 106% (inactive)
- growth (UACC-257 melanoma): 90.5% (inactive)
- growth (M14 melanoma): 108% (inactive)

Structure (SMILES): CC1=CCC2CC1C2(C)C (stereo not given)
- growth (DU-145 prostate): 98.6% (inactive) and 112% (inactive)
- growth (K-562 leukemia): 102% (inactive) and 98.4% (inactive)
- growth (MALME-3M melanoma): 101% (inactive) and 127% (inactive)
- growth (MDA-MB-231 breast): 95.8% (inactive) and 96.9% (inactive)
- growth (RXF 393 renal): 102% (inactive) and 71% (inactive)
- growth (SF-268 CNS): 115% (inactive) and 94.1% (inactive)
- growth (SF-295 CNS): 94.2% (inactive) and 106% (inactive)
- growth (SF-539 CNS): 102% (inactive)
- growth (UACC-257 melanoma): -8.84% (active) and 108% (inactive)
- growth (M14 melanoma): 98.3% (inactive) and 90.3% (inactive)
